The values below come from PubChem BioAssay.

The source made the active and inactive calls.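 Rule for the calls, unless noted: active = compounds that lower viability of the colon cancer cells in the luminescence readout, with no numeric limit stated; inactive = the rest.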

A short description of experiment [1]: stimulators of nuclear beta-catenin in C2C12, primary screen, imaging, WNT3A-conditioned medium, mouse C2C12, NPC library (AID 1117326; in the data active = nuclear beta-catenin stimulation mostly above about 4.2%, no sharp cut-off; inactive = mostly below about 10%; note: reference of the scale not given here). As to conditions: stronger effect = higher value.
Experiment [2] can be described thus: stimulators of insulin release from INS-1E, primary screen, cell-based, 5 mM glucose, NPC library (AID 1117329;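 active = compound raises insulin release from rat beta cells at 5 mM glucose, no numeric limit stated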; note: reference of the scale not given here). As to conditions: rat INS-1E insulin secretion, at 10 µM, stronger effect = higher value.
The nature of experiment [3]: growth inhibition of GSK3B-pretreated HCT116 cells – cell-based, CellTiter-Glo, 0.2 to 20 µM (AID 1117336;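 active = compounds lowering colon cancer cell viability after pretreatment blocking the GSK3B kinase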). The following applies: HCT116 viability after GSK3B inhibitor, at 20 µM, stronger effect = higher value. For orientation: In ATP-based viability assays light output follows the ATP content of the culture.
Experiment [4] can be described thus: inhibition of endothelial tube formation, primary screen, imaging, VEGF stimulated, CD31 staining, tube area, NPC library (AID 1117340;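 active = compound that reduces growth-factor-driven endothelial tube area in a mixed cell culture, no cutoff stated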). The following applies: VEGF-stimulated ADSC/ECFC co-culture, at 10 µM, stronger effect = higher value.
Experiment [5] is described as follows: glucagon-like peptide 1 release enhancers, primary assay, NCI-H716 cell line, NPC library (AID 1117341;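 active = compound raises GLP1 secretion from the human gut endocrine cells, with no numeric limit stated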; note: reference of the scale not given here). As to conditions: NCI-H716 cells, at 10 µM, stronger effect = higher value.
A short description of experiment [6]: HCT116 colon cancer cell growth inhibition, primary screen, CellTiter-Glo luminescence, NPC library (AID 1117342;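 active = compounds that lower survival of HCT116 colon cancer cells in the luminescence readout, no numeric limit stated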). As to conditions: at 20 µM (top of the series).
A short description of experiment [7]: CellTiter-Glo luminescent readout of SW480 viability loss, NPC library primary (AID 1117343). The following applies: CellTiter-Glo luminescence; at 20 µM (top of the series).
Experiment [8] can be described thus: decreased DLD-1 cellular survival, CellTiter-Glo luminescent readout, NPC compound collection, primary HTS (AID 1117346;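 active = compounds that lower survival of DLD-1 colon cancer cells in the luminescence readout, no cutoff given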). The following applies: DLD-1 viability, CellTiter-Glo luminescence; at 20 µM (top of the series).

For `CCN(CC)CCOc1ccccc1C(=O)CCc1ccccc1`, the nuclear beta-catenin stimulation in experiment [1] (at 10 µM) was -0.8% (inactive); in experiment [1] (stimulation, at 2 µM), -1.7%. For the same compound, in experiment [2], the insulin secretion stimulation is 70% (active). In experiment [3], the viability decrease is 14.5% (inactive). In addition, in experiment [4], the tube area decrease was 0.9% (inactive). Besides, in experiment [5], the GLP1 secretion stimulation is 5.2% (inactive). Further, the inhibition of viability in experiment [6] is 61.9% (active). Also, the figures for the viability decrease (inhibition) in experiment [7] and in experiment [8] were 50.7% (active) and 23.2% (inactive), respectively.
Take `CCCCCCCCCCCCOS(=O)(=O)O`: the nuclear beta-catenin stimulation in experiment [1] (at 10 µM) is 2.3% (inactive); in experiment [1] (stimulation, at 2 µM) it was 1.9%. Moreover, the insulin secretion stimulation in experiment [2] was 0.9% (inactive). In experiment [3], the viability decrease was -7.5% (inactive). The tube area decrease in experiment [4] is 4.9% (inactive). The GLP1 secretion stimulation in experiment [5] was 15.2% (inactive). The inhibition of viability in experiment [6] is -7.97% (inactive). In addition, the viability decrease (inhibition) in experiment [7] is -57.7% (inactive); in experiment [8], -12.9% (inactive).
For the compound `c1ccc(CCNc2nc(-c3ccccc3)cs2)cc1`, the nuclear beta-catenin stimulation in experiment [1] (at 10 µM) is 1.5% (inactive); in experiment [1] (stimulation, at 2 µM), 0.6%. Moreover, the insulin secretion stimulation in experiment [2] is -1.4% (inactive). Further, the viability decrease in experiment [3] is 38.9% (inactive). Besides, in experiment [4], the tube area decrease was 34.9% (inactive). For the same compound, in experiment [5], the GLP1 secretion stimulation is -1.7% (inactive). In addition, the inhibition of viability in experiment [6] was 57.7% (active). Also, the figures for the viability decrease (inhibition) in experiment [7] and in experiment [8] were 35.5% (inactive) and 31.5% (inactive), respectively.
On to `O=C(O)Cc1cccc(-c2cc(CCCCCCc3ccc(O[C@H]4O[C@H](CO)[C@@H](O)[C@H](O)[C@@H]4O)c(-c4cccc(CC(=O)O)c4)c3)ccc2O[C@H]2O[C@H](CO)[C@@H](O)[C@H](O)[C@@H]2O)c1`, for which the nuclear beta-catenin stimulation in experiment [1] (at 10 µM) was 0.7% (inactive); in experiment [1] (stimulation, at 2 µM), 1.4%. Further, the insulin secretion stimulation in experiment [2] was 2.3% (inactive). For the same compound, the viability decrease in experiment [3] is -12.7% (inactive). In experiment [4], the tube area decrease is -29% (inactive). In experiment [5], the GLP1 secretion stimulation is 9.5% (inactive). Besides, in experiment [6], the inhibition of viability is -26.6% (inactive). In addition, the results for the viability decrease (inhibition) in experiment [7] and in experiment [8] were -24.6% (inactive) and -14.9% (inactive), respectively.
For the compound `COC(=O)C1=C(C)NC(C)=C(C(=O)OCC(C)=O)C1c1ccccc1[N+](=O)[O-]` (centres undefined), the nuclear beta-catenin stimulation in experiment [1] (at 10 µM) is 1.6% (inactive); in experiment [1] (stimulation, at 2 µM) it was 1.2%. In addition, in experiment [2], the insulin secretion stimulation is -0.3% (inactive). For the same compound, in experiment [3], the viability decrease is 25.5% (inactive). Moreover, in experiment [4], the tube area decrease was 7% (inactive). In experiment [5], the GLP1 secretion stimulation is -2.7% (inactive). The inhibition of viability in experiment [6] was 39.1% (inactive). The results for the viability decrease (inhibition) in experiment [7] and in experiment [8] were 69.6% (active) and 28.3% (inactive), respectively.
`CCN(CC)CC(=O)Oc1ccc(NC(C)=O)cc1`: the nuclear beta-catenin stimulation is -0.5% (inactive) in experiment [1] (at 10 µM) and 6.1% in experiment [1] (stimulation, at 2 µM). For the same compound, in experiment [2], the insulin secretion stimulation is -0.7% (inactive). Also, in experiment [3], the viability decrease is 0.8% (inactive). Moreover, the tube area decrease in experiment [4] is -10.3% (inactive). The GLP1 secretion stimulation in experiment [5] is -0.7% (inactive). For the same compound, the inhibition of viability in experiment [6] is 1.8% (inactive). Further, the viability decrease (inhibition) is 2.2% (inactive) in experiment [7] and -9.7% (inactive) in experiment [8].
On to `Cc1oc(=O)oc1COC(=O)[C@@H]1N2C(=O)[C@@H](NC(=O)[C@H](N)c3ccccc3)[C@H]2SC1(C)C`, for which the nuclear beta-catenin stimulation in experiment [1] (at 10 µM) is 0.5% (inactive); in experiment [1] (stimulation, at 2 µM), 1.3%. Besides, the insulin secretion stimulation in experiment [2] was -1% (inactive). The viability decrease in experiment [3] was -11.1% (inactive). Besides, the tube area decrease in experiment [4] was -10.3% (inactive). Also, the GLP1 secretion stimulation in experiment [5] was -1.9% (inactive). Also, the inhibition of viability in experiment [6] was -15.2% (inactive). Besides, the viability decrease (inhibition) in experiment [7] is 25.1% (inactive); in experiment [8], -14.8% (inactive).
On to `CC(C)(C)NCC(O)COc1ccc(NC(=O)NC2CCCCC2)cc1` (centres undefined), for which the nuclear beta-catenin stimulation in experiment [1] (at 10 µM) was 1.2% (inactive); in experiment [1] (stimulation, at 2 µM), -0.1%. For the same compound, in experiment [2], the insulin secretion stimulation was 1.65% (inactive). In addition, the viability decrease in experiment [3] was -5.2% (inactive). In addition, the tube area decrease in experiment [4] was 9.5% (inactive). Besides, the GLP1 secretion stimulation in experiment [5] is 2% (inactive). The inhibition of viability in experiment [6] was -0.2% (inactive). The viability decrease (inhibition) in experiment [7] was -5.6% (inactive); in experiment [8], -1.8% (inactive).
Consider `CCOc1ncc(F)c(=O)[nH]1`, for which the nuclear beta-catenin stimulation in experiment [1] (at 10 µM) is -1% (inactive); in experiment [1] (stimulation, at 2 µM), -1.1%. The insulin secretion stimulation in experiment [2] was 2.9% (inactive). For the same compound, the viability decrease in experiment [3] was 0.7% (inactive). Further, in experiment [4], the tube area decrease was 0.1% (inactive). The GLP1 secretion stimulation in experiment [5] was 2.1% (inactive). The inhibition of viability in experiment [6] is 2.4% (inactive). Further, the viability decrease (inhibition) in experiment [7] is 3% (inactive); in experiment [8] it was -4.2% (inactive).
Take `CC1CN(c2cc3c(cc2F)c(=O)c(C(=O)O)cn3-c2ccc(F)cc2F)CCN1` (centres undefined): the nuclear beta-catenin stimulation in experiment [1] (at 10 µM) is -0.4% (inactive); in experiment [1] (stimulation, at 2 µM), 0%. The insulin secretion stimulation in experiment [2] is 2.1% (inactive). For the same compound, the viability decrease in experiment [3] was 8.7% (inactive). In addition, the tube area decrease in experiment [4] is 5.5% (inactive). Further, in experiment [5], the GLP1 secretion stimulation is -0.9% (inactive). Further, in experiment [6], the inhibition of viability is 10.7% (inactive). In addition, the figures for the viability decrease (inhibition) in experiment [7] and in experiment [8] were 16.6% (inactive) and -0.2% (inactive), respectively.
As for `COC(=O)[C@H]1[C@H]2C[C@@H]3c4[nH]c5cc(OC)ccc5c4CCN3C[C@H]2C[C@@H](OC(=O)/C=C/c2ccc(O)c(OC)c2)[C@@H]1OC`, the nuclear beta-catenin stimulation is 74.6% (active) in experiment [1] (at 10 µM) and 3.6% in experiment [1] (stimulation, at 2 µM). Moreover, the insulin secretion stimulation in experiment [2] is 0.4% (inactive). Further, the viability decrease in experiment [3] was 91.8% (active). In experiment [4], the tube area decrease is 21% (inactive). Further, in experiment [5], the GLP1 secretion stimulation was 0.1% (inactive). The inhibition of viability in experiment [6] was 85% (active). The figures for the viability decrease (inhibition) in experiment [7] and in experiment [8] were 142% (active) and 102% (active), respectively.
As for `O=C(O)C1CSC(C(=O)O)N1` (centres undefined), the nuclear beta-catenin stimulation in experiment [1] (at 10 µM) was 0.7% (inactive); in experiment [1] (stimulation, at 2 µM), 1.2%. Further, the insulin secretion stimulation in experiment [2] is -0.4% (inactive). The viability decrease in experiment [3] is -6.8% (inactive). In experiment [4], the tube area decrease was -2.5% (inactive). Besides, in experiment [5], the GLP1 secretion stimulation is -3.3% (inactive). For the same compound, the inhibition of viability in experiment [6] was 2.5% (inactive). The viability decrease (inhibition) in experiment [7] is 4% (inactive); in experiment [8] it was -8.7% (inactive).
Consider `COC(=O)c1cc(Cl)ccc1OC`, for which the nuclear beta-catenin stimulation is -0.1% (inactive) in experiment [1] (at 10 µM) and -1.6% in experiment [1] (stimulation, at 2 µM). Moreover, the insulin secretion stimulation in experiment [2] was 1.5% (inactive). Moreover, the viability decrease in experiment [3] is 1.2% (inactive). In addition, the tube area decrease in experiment [4] is -13.8% (inactive). In addition, in experiment [5], the GLP1 secretion stimulation is 2.6% (inactive). Besides, in experiment [6], the inhibition of viability is 8.2% (inactive). Besides, the viability decrease (inhibition) was -4.7% (inactive) in experiment [7] and 0.3% (inactive) in experiment [8].
With `CC(NC(CCc1ccccc1)C(=O)O)C(=O)N1C(=O)N(C)CC1C(=O)O` (centres undefined), the nuclear beta-catenin stimulation in experiment [1] (at 10 µM) was -1.2% (inactive); in experiment [1] (stimulation, at 2 µM), 1.8%. In addition, the insulin secretion stimulation in experiment [2] is 5.3% (inactive). In addition, the viability decrease in experiment [3] is -39.7% (inactive). The tube area decrease in experiment [4] is 6% (inactive). In addition, the GLP1 secretion stimulation in experiment [5] was -5.4% (inactive). The inhibition of viability in experiment [6] is 2.8% (inactive). Moreover, the viability decrease (inhibition) in experiment [7] was 4.5% (inactive); in experiment [8], -6% (inactive).
In the case of `C[N+]1(CC2COC(c3ccccc3)(C3CCCCC3)O2)CCCCC1` (centres undefined), the nuclear beta-catenin stimulation in experiment [1] (at 10 µM) was -2.3% (inactive); in experiment [1] (stimulation, at 2 µM), -1.4%. Further, the insulin secretion stimulation in experiment [2] was 5% (inactive). Besides, the viability decrease in experiment [3] was -13.4% (inactive). Moreover, the tube area decrease in experiment [4] was 10.1% (inactive). Also, the GLP1 secretion stimulation in experiment [5] was -2.3% (inactive). In experiment [6], the inhibition of viability is 28.7% (inactive). Moreover, the viability decrease (inhibition) is 7.6% (inactive) in experiment [7] and 3.2% (inactive) in experiment [8].
For `O=Cc1ccccc1C=O`, the nuclear beta-catenin stimulation is -0.8% (inactive) in experiment [1] (at 10 µM) and 0.2% in experiment [1] (stimulation, at 2 µM). Also, in experiment [2], the insulin secretion stimulation was -0.6% (inactive). The viability decrease in experiment [3] was 1.65% (inactive). In addition, the tube area decrease in experiment [4] is 9.9% (inactive). Moreover, the GLP1 secretion stimulation in experiment [5] was 2.6% (inactive). In addition, the inhibition of viability in experiment [6] was -1.7% (inactive). For the same compound, the viability decrease (inhibition) in experiment [7] is 12.2% (inactive); in experiment [8], -1.7% (inactive).
